# According to paper PMC5540273 (PLoS ONE, 2017):
# What was measured:
# Conditions in all cases: concentration: 1 μM, replicates: in singlicate; n = 1
# CAMK4 = tested on: CAMK4
# CAMKK1 = tested on: CAMKK1
# CAMKK2 = tested on: CAMKK2
# CASK = tested on: CASK
# CDC2L1 = tested on: T1, CDC2L1
# T1 construct: gene CDK11B
# CDC2L2 = tested on: CDC2L2
# CDC2L5 = tested on: T2, CDC2L5
# T2 construct: gene CDK13
# CDK11 = tested on: T3, CDK11
# T3 construct: gene CDK19
# CDK2 = tested on: CDK2
# CDK3 = tested on: CDK3
# CDK4-cyclinD1 = tested on: CDK4-cyclinD1
# CDK4-cyclinD3 = tested on: CDK4-cyclinD3
# CDK4 = tested on: CDK4
# CDK5 = tested on: CDK5
# CDK7 = tested on: CDK7
# CDK8 = tested on: CDK8
# CDK9 = tested on: CDK9
# CDKL1 = tested on: CDKL1
# CDKL2 = tested on: CDKL2
# CDKL3 = tested on: CDKL3
# 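Also: KINOMEscan kinase panel screen.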
Structure (SMILES),%Inh (CAMK4) [%],%Inh (CAMKK1) [%],%Inh (CAMKK2) [%],%Inh (CASK) [%],%Inh (CDC2L1) [%],%Inh (CDC2L2) [%],%Inh (CDC2L5) [%],%Inh (CDK11) [%],%Inh (CDK2) [%],%Inh (CDK3) [%],%Inh (CDK4-cyclinD1) [%],%Inh (CDK4-cyclinD3) [%],%Inh (CDK4) [%],%Inh (CDK5) [%],%Inh (CDK7) [%],%Inh (CDK8) [%],%Inh (CDK9) [%],%Inh (CDKL1) [%],%Inh (CDKL2) [%],%Inh (CDKL3) [%]
O=C1NC(=O)C(c2ccc(Cl)cc2)=C1Nc1ccc(O)cc1 [SB-340867],0,0,0,4,0,0,0,0,0,4,0,0,0,0,0,11,0,12,41,0
CSc1ccc(-c2nc3n(c2-c2ccncc2)CCC3)cc1 [SKF-105561],30,0,0,3,15,24,30,0,0,0,0,0,27,0,0,0,0,7,0,0
CNCc1ccc2nc(NC(=O)c3ccc(C(C)(C)C)cc3)cn2c1,6,0,12,18,16,4,33,4,0,7,14,0,3,0,8,1,3,0,0,0
Cc1ccc(NC(=O)Nc2ccccc2F)cc1-c1ccc(C(=O)Nc2ccncc2)cc1 [GSK1398477],5,15,31,17,8,10,0,12,0,24,0,0,0,5,0,19,3,7,30,0
Cc1ccc(NC(=O)Nc2ccc(Cl)c(C(F)(F)F)c2)cc1-c1ccc(C(=O)Nc2ccncc2)cc1 [GSK1398470],0,0,0,0,0,20,0,11,0,0,0,0,0,0,0,36,0,86,34,0
CCn1c(-c2ccccc2)nc2cnccc21 [SB-733416],13,0,0,18,0,0,98.3,0,12,19,0,6,3,0,0,0,0,0,9,0
Cc1nccc(-c2c(-c3ccc(F)cc3)ncn2CCCN2CCOCC2)n1.Cl [SB-282975],6,9,0,21,100,23,5,11,37,26,14,33,18,3,27,39,100,34,20,12
Cc1ccccc1-c1cc(-c2c[nH]nc2-c2ccccn2)ccn1 [GW680061],0,0,0,25,0,9,0,2,0,17,0,0,0,0,0,23,0,0,10,0
CNc1nc(-c2ccc3c(N)n[nH]c3c2)cc(N2C[C@@H](C(=O)Nc3ccccc3)CC[C@H]2C)n1 [GSK2298859],0,21,29,24,0,21,0,0,0,0,0,2,25,0,0,7,0,3,0,0
COc1ccc(Nc2nccc(N3CCC(NC(=O)c4cc5ccccc5s4)C3)n2)cc1 (stereo not drawn) [GSK1379738],0,11,2,21,0,17,0,41,0,12,0,6,19,0,0,6,2,8,35,0
O=C(Nc1n[nH]c2cc(-c3ccsc3)ccc12)C1CC1 [SB-732932],0,9,0,23,13,3,47,5,57,38,14,0,86,14,21,0,17,10,94.7,36
COc1cccc(NC(=O)Nc2ccc(C)c(-c3ccc(C(=O)Nc4ccncc4)cc3)c2)c1 [GSK1398474],10,0,19,0,0,15,0,0,24,0,0,0,37,0,0,0,0,51,18,0
CNc1cc(-c2ccc3c(N)n[nH]c3c2)nc(N)n1 [GSK2224810],0,5,11,6,3,30,0,8,0,9,3,0,18,0,2,26,0,17,0,0
CCCCc1nn2ncccc2c1-c1ccnc(NC2CC2)n1 [GW684374],0,0,14,0,0,11,0,5,0,0,0,12,21,0,0,0,0,0,15,0
Cn1cncc1C(=O)NC1CCN(c2ccnc(Nc3ccc(F)cc3)n2)C1 (stereo not drawn) [GSK1379717],0,30,32,14,0,6,0,3,0,0,0,14,2,0,0,29,0,99,3,99.5
Cc1cccc2c(-c3ccncn3)c(-c3ccc(F)cc3)nn12 [GW515532],0,0,0,0,0,3,0,0,0,3,0,0,0,0,0,10,0,0,13,0
COc1ccc(Nc2nccc(N3CCC(NC(=O)C(C)c4ccc(Cl)cc4)CC3)n2)cc1 (stereo not drawn) [GSK1379812],0,0,31,3,0,10,0,63,0,0,0,0,33,0,0,20,0,4,0,0
O=C1NC(=O)C(c2ccc(Cl)cc2)=C1Nc1cccc(Cl)c1 [SB-317651],29,7,5,27,0,4,0,6,0,8,12,0,100,0,16,2,0,11,20,2
O=C(Nc1n[nH]c2nc(-c3cccs3)c(Br)cc12)C1CCCC1 [SB-743341],0,7,0,12,1,0,13,0,75,67,11,40,16,24,60,75,27,10,87,0
COc1cccc(C2=C(Nc3cc(Cl)c(O)c(Cl)c3)C(=O)NC2=O)c1 [SB-390767],0,11,0,32,0,0,0,0,0,18,0,0,0,5,0,0,0,1,20,0
COC(=O)C(NC(=O)NC1CCN(c2ccnc(Nc3ccc(F)cc3)n2)C1)c1ccccc1 (stereo not drawn) [GSK1379712],0,25,23,2,0,17,0,54,81,19,20,4,29,1,14,58,18,0,10,0

Structure (SMILES),%Inh (CAMK4) [%],%Inh (CAMKK1) [%],%Inh (CAMKK2) [%],%Inh (CASK) [%],%Inh (CDC2L1) [%],%Inh (CDC2L2) [%],%Inh (CDC2L5) [%],%Inh (CDK11) [%],%Inh (CDK2) [%],%Inh (CDK3) [%],%Inh (CDK4-cyclinD1) [%],%Inh (CDK4-cyclinD3) [%],%Inh (CDK4) [%],%Inh (CDK5) [%],%Inh (CDK7) [%],%Inh (CDK8) [%],%Inh (CDK9) [%],%Inh (CDKL1) [%],%Inh (CDKL2) [%],%Inh (CDKL3) [%]
O=C(Nc1n[nH]c2nc(-c3cccs3)c(Br)cc12)C1CC1 [SB-735297],0,0,0,13,1,12,24,0,77,26,0,0,0,0,16,0,0,34,96.4,0
CC(C)c1cc(-c2ccc3c(N)n[nH]c3c2)nc(N)n1 [GSK2250882],0,0,18,21,0,5,0,0,0,5,0,0,0,0,0,20,0,23,20,0
COC(=O)C(Cc1ccccc1)NC(=O)NC1CCN(c2ccnc(Nc3ccc(F)cc3)n2)C1 (stereo not drawn) [GSK1379714],9,19,9,4,0,18,0,48,0,6,29,0,5,0,0,48,0,8,9,0
Cn1cncc1-c1cc2c(Nc3ccc(OCc4ccccc4)cc3)ncnc2cn1 [GW281179],0,3,32,20,0,17,0,47,0,7,0,4,0,0,0,17,0,100,21,0
COC(=O)c1cccc(NC(=O)NC2CCN(c3ccnc(Nc4ccc(F)cc4)n3)C2)c1 (stereo not drawn) [GSK1379725],0,0,0,25,0,0,0,68,0,4,0,0,6,0,0,41,0,0,82,0
Cc1ccccc1Cn1ccn2c(=O)cc(N3CCOCC3)nc12 [GSK2269905],0,9,31,15,0,0,0,0,0,12,0,0,0,0,0,0,0,12,15,0
CC(=O)c1c(C)c2cnc(Nc3ccn(C)n3)nc2n(C2CCCC2)c1=O,0,7,13,12,0,100,0,2,3,0,99.6,98.4,19,0,0,0,18,0,0,0
COc1cccc(CNC(=O)NC2CCN(c3ccnc(Nc4ccc(F)cc4)n3)C2)c1 (stereo not drawn) [GSK1379723],0,79,78,27,0,0,0,0,0,6,0,15,0,0,0,0,0,0,39,0
FC(F)(F)c1ccccc1-c1cc(-c2c[nH]nc2-c2ccccn2)ccn1 [GW679396],0,5,21,17,0,0,0,0,0,0,17,0,32,0,0,9,4,0,6,0
COc1ccc(Nc2nccc(NCCNC(=O)Nc3cc(C)ccc3C)n2)cc1 [GSK1379899],0,13,0,0,0,0,0,0,0,6,0,0,3,0,0,13,0,0,21,0
c1ccc(-c2ccnc3[nH]ccc23)cc1 [SB-693578],0,10,11,26,0,6,0,20,0,2,0,19,22,0,6,35,0,2,12,0
Cc1ccc(NC(=O)Nc2ccccc2)cc1-c1ccc(C(=O)Nc2ccncc2)cc1 [GSK1398471],0,0,19,0,0,13,0,11,1,0,0,0,0,0,0,0,0,0,23,1
Cl.Cl.Cl.N#Cc1ccc(CCNc2nccc(-c3cccc(CN4CCNCC4)c3)n2)cc1 [GSK2137462],1,35,22,0,0,6,0,0,0,0,0,24,0,0,69,0,22,2,6,0
CNc1nc(-c2ccc3c(N)n[nH]c3c2)cc(N2C[C@@H](C(=O)NC3CCCCC3)OC[C@H]2C)n1 [GSK2375584],0,21,35,12,0,25,0,16,0,0,3,7,100,0,3,45,0,13,0,0
CC[C@@H]1CO[C@H](C(=O)Nc2ccccc2)CN1c1cc(-c2ccc3c(N)n[nH]c3c2)nc(NC)n1 [GSK2376236],0,5,22,8,8,14,0,12,0,9,0,5,0,0,0,5,0,8,6,0
COC(=O)c1cccc(NC(=O)NC2CCN(c3ccnc(Nc4ccc(OC)cc4)n3)C2)c1 (stereo not drawn) [GSK1379746],0,0,0,2,0,32,0,76,5,9,34,0,19,0,0,48,1,14,77,0
Cc1ccc(NC(=O)c2ccc(Cl)cc2)cc1-c1ccc(C(=O)Nc2ccncc2)cc1 [GSK1398467],0,0,5,16,0,24,0,2,0,6,0,0,0,0,0,0,0,13,20,0
CC(=O)c1c(C)c2cnc(Nc3ccc(N4CCNCC4)cn3)nc2n(C2CCCC2)c1=O,0,0,0,0,0,3,0,0,0,8,96.6,98.5,21,0,27,0,2,0,0,6
COc1ccc(Nc2nccc(N3CCC(NC(=O)C(C)c4ccc(Cl)cc4)C3)n2)cc1 (stereo not drawn) [GSK1379735],0,18,5,48,6,6,0,21,0,24,0,0,23,0,0,35,0,100,29,0
COc1ccc(CSc2nnc(-c3ccc4c(c3)CCO4)o2)cc1,0,1,15,0,0,0,90,0,0,0,0,0,0,0,0,0,0,0,0,0
O=c1cc(N2CCOCC2)nc2n(Cc3cccc(Cl)c3Cl)c3ccccc3n12 [GSK2299009],9,27,29,10,0,11,0,94.4,0,29,0,0,31,16,0,0,6,15,14,0
